Results taken from PubChem BioAssay (Tox21).
Results filed as inconclusive are left out. Active and inactive are the calls of the source. Unless noted, calls follow the shape of the dose curve; as a rule, active = well fitted curve in the direction sought with a large enough effect in the repeat runs; inconclusive = weak or mixed curves; inactive = no such curve, though single readings can be large; an effect the other way counts as inactive or inconclusive.

Experiments:
[1] = qHTS assay to identify small molecule antagonists of the androgen receptor (AR) signaling pathway using the MDA cell line in the presence of 0.5 nM R1881 - cell viability counter screen (AID 1259242); also: nearly all actives have a fitted effect of over 45% in size
Summary of the method: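 MDA-kb2 cells (MMTV-luciferase, AR/GR responsive) were treated with compounds plus 0.5 nM R1881 (final) for 16 hr at 37C, 0% CO2. Viability was then read in the same wells as live-cell protease fluorescence (CellTiter-Fluor, 30 min).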

[2] = molecular target: Estrogen receptor (Homo sapiens) (UniProt P03372); assay: qHTS assay to identify small molecule antagonists of the estrogen receptor alpha (ER-alpha) signaling pathway using the BG1 cell line in the presence of 0.1 nM 17-beta-estradiol (AID 1259244); also: nearly all actives have a fitted effect of over 50% in size
Sequence of Estrogen receptor (Homo sapiens) (P03372 whole entry, looked up): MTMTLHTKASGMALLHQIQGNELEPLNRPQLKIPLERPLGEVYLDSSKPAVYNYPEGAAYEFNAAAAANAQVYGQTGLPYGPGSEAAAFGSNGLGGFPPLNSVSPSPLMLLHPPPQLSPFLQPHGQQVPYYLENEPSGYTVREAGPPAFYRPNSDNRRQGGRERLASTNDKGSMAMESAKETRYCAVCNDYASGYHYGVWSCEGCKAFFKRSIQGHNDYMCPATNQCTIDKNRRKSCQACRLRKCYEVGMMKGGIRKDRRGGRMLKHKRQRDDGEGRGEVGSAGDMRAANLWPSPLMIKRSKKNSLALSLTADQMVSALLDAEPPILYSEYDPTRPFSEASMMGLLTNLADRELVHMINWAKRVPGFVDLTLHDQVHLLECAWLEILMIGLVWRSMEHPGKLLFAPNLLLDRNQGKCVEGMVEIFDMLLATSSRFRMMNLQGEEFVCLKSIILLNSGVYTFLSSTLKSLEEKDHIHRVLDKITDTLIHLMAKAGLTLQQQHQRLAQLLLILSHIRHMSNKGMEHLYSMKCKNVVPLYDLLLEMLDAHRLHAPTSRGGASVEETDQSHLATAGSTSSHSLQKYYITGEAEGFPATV
Summary of the method: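 VM7Luc4E2 cells (endogenous full-length ER-alpha, 4×ERE-luciferase), kept 5 days in phenol red-free, charcoal-stripped FBS medium; 4,000 cells/well. Compounds added with 0.1 nM (final) 17beta-estradiol, 22 hr at 37C; luminescence read with ONE-Glo after 30 min.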

[3] = qHTS assay to identify small molecule HDAC inhibitors (AID 1259364); also: top concentration of the series differs between compounds; nearly all actives have a fitted effect of over 45% in size
Summary of the method: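 Wild-type HCT-116 cells, plated overnight at 37 C, exposed to compounds 2 hr at 37 C; luminogenic HDAC-Glo substrate then added 30 min at room temperature. Luminescence reports relative endogenous class I/II HDAC activity.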

[4] = qHTS assay to identify small molecule HDAC inhibitors - cell viability counter screen (AID 1259365); also: series mostly up to about 92 µM; nearly all actives have a fitted effect of over 50% in size
Summary of the method: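 Viability readout: CellTiter-Glo luminescence. Wild-type HCT-116 cells, 2hr compound treatment following overnight attachment at 37 C.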

[5] = qHTS assay to identify small molecule agonists of the sonic hedgehog signaling (Shh) pathway - cell viability counter screen (AID 1259366); also: nearly all actives have a fitted effect of over 50% in size; also: potency is read from the fitted curve at half-maximal effect
Summary of the method: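 Viability measured fluorometrically (CellTiter-Fluor, 1hr, 37C) in 3T3 Gli1-Luc reporter cells after 23hr compound exposure within a 24hr incubation at 37C/5% CO2.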

[6] = qHTS assay to identify small molecule antagonists of the sonic hedgehog signaling (Shh) pathway - cell viability counter screen (AID 1259367); also: nearly all actives have a fitted effect of over 55% in size; also: potency is read from the fitted curve at half-maximal effect
Summary of the method: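 Using CellTiter-Fluor, viability of Gli1-Luc reporter 3T3 cells is read by fluorescence in the wells used for the Shh luciferase assay. Treatment lasts 23 hr with conditioned medium, then reagent 1 hr at 37C.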

[7] = qHTS assay to identify small molecule agonists of the sonic hedgehog signaling (Shh) pathway (AID 1259368; calls by dose curve;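 also: NIH/3T3-derived 3T3Gli1-Luc cells carrying a stable Gli1-driven firefly luciferase reporter; series mostly up to about 92 µM; nearly all actives have a fitted effect of over 15% in size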)
Summary of the method: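 NIH/3T3-derived 3T3Gli1-Luc cells with stably integrated Gli1-driven firefly luciferase, 2,000 cells/well, compounds added after 4 hr. Incubated 24 hr at 37C, 5% CO2; luminescence read after 30 min with luciferase reagent at room temperature.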

[8] = qHTS assay to identify small molecule agonists of the androgen receptor (AR) signaling pathway in the presence of an antagonist - cell viability counter screen (AID 1259379); also: nearly all actives have a fitted effect of over 25% in size; also: potency is read from the fitted curve at half-maximal effect
Summary of the method: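 MDA-kb2 cells (MMTV-luciferase, AR/GR), 3,000/well, 5 h attachment, then 3.0 µM nilutamide (final) and compounds at 15 concentrations. Viability by CellTiter-Fluor fluorescence after 16 h at 37 °C, 0% CO2, in the reporter wells.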

[9] = qHTS assay to identify small molecule agonists of the estrogen receptor beta (ER-beta) signaling pathway - cell viability counter screen (AID 1259380); also: nearly all actives have a fitted effect of over 30% in size; also: potency is read from the fitted curve at half-maximal effect
Summary of the method: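 ER-beta-UAS-bla HEK293T cells in medium with 2% charcoal-stripped FBS, pre-incubated 6 hr, then treated 16 hr at 37C. Cytotoxicity read in the same wells by CellTiter-Glo luminescence after 30 min at room temperature.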

[10] = qHTS assay to identify small molecule antagonists of the estrogen receptor beta (ER-beta) signaling pathway - cell viability counter screen (AID 1259382); also: nearly all actives have a fitted effect of over 55% in size; also: potency is read from the fitted curve at half-maximal effect
Summary of the method: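 ER-beta-UAS-bla HEK293T cells in 2% charcoal-stripped FBS medium, treated with compound plus 1 nM 17-beta-estradiol for 16 h at 37C. Viability read by CellTiter-Glo luminescence after 30 min at room temperature in the same wells.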

[11] = molecular target: Estrogen receptor (Homo sapiens) (UniProt P03372); assay: qHTS assay to identify small molecule agonists of the estrogen receptor alpha (ER-alpha) signaling pathway in the presence of an antagonist (AID 1259383; calls by dose curve; also: top concentration of the series differs between compounds; nearly all actives have a fitted effect of over 15% in size)
Summary of the method: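 VM7Luc4E2 cells express endogenous full-length ER-alpha with an ERE-luciferase reporter and were hormone-deprived for 5 days. Compounds at 15 concentrations were added with 10.0nM ICI-182,780 for 22hr at 37C. Luminescence was read with ONE-Glo.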

[12] = qHTS assay to identify small molecule agonists or antagonists of the thyroid stimulating hormone receptor (TSHR) signaling pathway - wild type cell line counter screen (AID 1259384; calls by dose curve)
Summary of the method: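 Counter screen in untransfected Hek293: compounds (15-point titration, triplicate) plus phosphodiesterase inhibitor Ro20-1724 added after 18 h plating; 30 min RT. Intracellular cAMP via competitive d2/cryptate immunoassay, 1 h incubation.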

[13] = qHTS assay to identify small molecule antagonists of the sonic hedgehog signaling (Shh) pathway (AID 1259369; calls by dose curve; also: nearly all actives have a fitted effect of over 45% in size; also: potency is read from the fitted curve at half-maximal effect)
Summary of the method: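 NIH/3T3-derived Gli1-Luc reporter cells plated 4 h, dosed with compound, then stimulated with conditioned medium for 24 h at 37 C. Firefly luciferase luminescence read after 30 min with detection reagent at room temperature.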

[14] = molecular target: Thyrotropin receptor (Homo sapiens) (UniProt P16473); assay: qHTS assay to identify small molecule antagonists of the thyroid stimulating hormone receptor (TSHR) signaling pathway (AID 1259385; calls by dose curve; also: nearly all actives have a fitted effect of over 20% in size)
Sequence of Thyrotropin receptor (Homo sapiens) (P16473 whole entry, looked up): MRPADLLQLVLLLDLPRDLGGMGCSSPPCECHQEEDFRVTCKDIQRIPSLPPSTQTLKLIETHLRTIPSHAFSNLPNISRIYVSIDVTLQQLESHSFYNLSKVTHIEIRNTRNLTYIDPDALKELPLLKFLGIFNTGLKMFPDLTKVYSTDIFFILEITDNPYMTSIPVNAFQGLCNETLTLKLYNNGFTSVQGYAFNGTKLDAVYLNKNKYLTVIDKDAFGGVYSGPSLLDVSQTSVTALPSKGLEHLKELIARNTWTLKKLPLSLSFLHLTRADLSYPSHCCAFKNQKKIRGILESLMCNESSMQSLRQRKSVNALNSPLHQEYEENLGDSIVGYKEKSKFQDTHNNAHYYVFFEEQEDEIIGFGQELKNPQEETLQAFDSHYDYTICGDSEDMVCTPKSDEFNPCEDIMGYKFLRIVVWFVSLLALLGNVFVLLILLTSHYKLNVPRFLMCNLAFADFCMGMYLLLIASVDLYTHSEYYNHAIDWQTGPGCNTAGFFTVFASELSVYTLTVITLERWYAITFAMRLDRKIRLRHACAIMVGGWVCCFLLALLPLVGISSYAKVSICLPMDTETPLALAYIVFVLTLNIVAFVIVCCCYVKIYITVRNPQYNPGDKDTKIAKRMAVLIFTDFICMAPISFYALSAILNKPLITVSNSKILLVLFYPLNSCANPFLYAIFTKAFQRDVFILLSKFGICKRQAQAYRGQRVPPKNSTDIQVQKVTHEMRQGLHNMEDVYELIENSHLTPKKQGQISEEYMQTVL
Summary of the method: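 Antagonist mode: compound-treated TSHR-expressing HEK293 cells were stimulated with 1.5 ng/mL TSH (final) in presence of Ro20-1724 for 30 min at RT. HTRF cAMP detection after 1 h; each compound tested at 15 concentrations, triplicate.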

[15] = molecular target: Estrogen receptor beta (Homo sapiens) (UniProt Q92731); assay: qHTS assay to identify small molecule agonists of the estrogen receptor beta (ER-beta) signaling pathway (AID 1259377; active = well fitted activation curve with a large enough effect in the signal ratio in the repeat runs, not every such curve was filed as active; the % refers to the signal ratio)
Sequence of Estrogen receptor beta (Homo sapiens) (Q92731 whole entry, looked up): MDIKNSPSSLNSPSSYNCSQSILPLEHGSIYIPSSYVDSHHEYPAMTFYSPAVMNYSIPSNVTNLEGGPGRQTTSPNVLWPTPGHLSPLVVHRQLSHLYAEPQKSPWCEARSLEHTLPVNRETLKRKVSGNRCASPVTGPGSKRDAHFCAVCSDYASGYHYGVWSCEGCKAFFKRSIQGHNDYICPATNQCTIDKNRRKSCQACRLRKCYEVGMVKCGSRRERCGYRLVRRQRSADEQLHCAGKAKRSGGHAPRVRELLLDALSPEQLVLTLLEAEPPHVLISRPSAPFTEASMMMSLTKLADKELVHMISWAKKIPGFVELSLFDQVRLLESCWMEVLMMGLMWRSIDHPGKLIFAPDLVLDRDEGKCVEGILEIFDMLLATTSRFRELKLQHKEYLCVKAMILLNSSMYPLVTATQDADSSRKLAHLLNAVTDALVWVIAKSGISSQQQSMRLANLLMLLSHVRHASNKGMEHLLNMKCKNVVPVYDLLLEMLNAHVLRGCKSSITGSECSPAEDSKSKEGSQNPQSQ
Summary of the method: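 A UAS-controlled beta-lactamase reporter in ER-beta-UAS-bla HEK293T cells reports receptor activation. Compounds act for 16 hr at 37C in 2% charcoal-stripped serum, and a FRET substrate is read by fluorescence after 2 hours.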

[16] = molecular target: Estrogen receptor beta (Homo sapiens) (UniProt Q92731); assay: qHTS assay to identify small molecule antagonists of the estrogen receptor beta (ER-beta) signaling pathway (AID 1259378; active = well fitted inhibition curve with a large enough effect in the signal ratio in the repeat runs, not every such curve was filed as active; the % refers to the signal ratio)
Summary of the method: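 Antagonist mode: compounds added to beta-lactamase reporter HEK293T ER-beta-UAS cells stimulated with E2 (1nM final), 16 hr at 37C. LiveBLAzer B/G FRET substrate, 2 hours room temperature, fluorescence read-out.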

[17] = molecular target: Androgen receptor (Homo sapiens) (UniProt P10275); assay: qHTS assay to identify small molecule agonists of the androgen receptor (AR) signaling pathway in the presence of an antagonist (AID 1259381; calls by dose curve; also: nearly all actives have a fitted effect of over 15% in size)
Sequence of Androgen receptor (Homo sapiens) (P10275 whole entry, looked up): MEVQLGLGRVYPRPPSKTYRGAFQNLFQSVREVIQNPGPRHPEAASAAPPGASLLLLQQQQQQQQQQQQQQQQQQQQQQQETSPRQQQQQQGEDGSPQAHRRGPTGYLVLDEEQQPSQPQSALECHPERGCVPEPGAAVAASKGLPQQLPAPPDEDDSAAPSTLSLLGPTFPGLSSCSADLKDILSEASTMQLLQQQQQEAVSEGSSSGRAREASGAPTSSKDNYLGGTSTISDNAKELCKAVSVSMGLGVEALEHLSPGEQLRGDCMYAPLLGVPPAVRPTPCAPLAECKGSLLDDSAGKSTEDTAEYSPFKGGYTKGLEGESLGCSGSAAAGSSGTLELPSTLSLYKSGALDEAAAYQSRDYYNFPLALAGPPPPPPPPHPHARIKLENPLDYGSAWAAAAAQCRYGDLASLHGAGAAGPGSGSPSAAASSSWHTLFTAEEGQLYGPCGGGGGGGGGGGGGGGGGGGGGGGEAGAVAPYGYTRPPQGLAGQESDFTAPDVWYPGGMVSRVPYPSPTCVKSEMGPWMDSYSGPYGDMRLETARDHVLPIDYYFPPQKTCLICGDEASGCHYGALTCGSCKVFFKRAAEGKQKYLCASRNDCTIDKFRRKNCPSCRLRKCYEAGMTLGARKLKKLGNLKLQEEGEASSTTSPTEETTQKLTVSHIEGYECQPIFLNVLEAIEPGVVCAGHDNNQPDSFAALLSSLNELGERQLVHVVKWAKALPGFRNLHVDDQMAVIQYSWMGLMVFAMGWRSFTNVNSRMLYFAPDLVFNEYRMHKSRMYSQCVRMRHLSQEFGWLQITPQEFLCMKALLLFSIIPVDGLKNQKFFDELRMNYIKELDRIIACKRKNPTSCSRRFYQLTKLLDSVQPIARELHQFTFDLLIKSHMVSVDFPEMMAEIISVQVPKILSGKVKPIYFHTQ
Summary of the method: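 MDA-kb2 cells carrying MMTV-luciferase (AR/GR responsive), 3,000 cells/well, co-treated with 3.0 uM nilutamide final. Compounds at 15 concentrations, 16 hr at 37C without CO2. Luciferase luminescence read after 30 min with ONE-Glo.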

[18] = qHTS assay to identify small molecule phospholipidosis (PLD) inducers (AID 1259344; active = well fitted curve in the direction sought with a large enough effect; an effect the other way counts as inactive or inconclusive)
Summary of the method: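 Fluorescent phospholipid staining (LipidTOX Red) measured by automated microscopy in fixed HepG2 cells after 24 h treatment; nuclei counterstained with Hoechst 33342; amiodarone as reference inducer.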

Measured: Potency

Cc1ccc(NC(=O)N(C)C)cc1NC(=O)N(C)C
not listed: [13] | [14] | [15] | [16] | [17] | [18]
inactive: all other assays above

CC(C)N(C)C
not listed: [15] | [16] | [17] | [18]
inactive: all other assays above

CC(=O)C(=O)CC(C)C
not listed: [15] | [16] | [17] | [18]
inactive: all other assays above

CNCc1ccc(NC(=O)c2c[nH]c3c2C(=O)CCC3)cc1
not listed: [2] | [9] | [11] | [13] | [14] | [17] | [18]
inactive: all other assays above

CC1C(C)(C)C2=C(C(=O)CCC2)C1(C)C (stereo unspecified)
inactive: [1] | [2] | [3] | [4] | [5] | [6] | [7] | [8] | [10] | [12]

COc1ccc(C)cc1
not listed: [2] | [11] | [15] | [16] | [17] | [18]
inactive: all other assays above

CN1CCCN(C(c2ccccc2)c2ccc(Cl)cc2)CC1 (stereo unspecified)
active: [5] 15 µM | [6] 13.3 µM | [13] 5.96 µM | [8] 26.6 µM | [9] 13.3 µM | [10] 13.3 µM
not listed: [1] | [15] | [16] | [18]
inactive: all other assays above

Cc1ccc2nc(N)[nH]c(=O)c2c1Sc1ccncc1
inactive: [1] | [18] | [3] | [4] | [6] | [15] | [8] | [10]

CC(=O)OCCC1CCCCC1
not listed: [9] | [12] | [14] | [17] | [18]
inactive: all other assays above

O=C(c1ccccc1)C1CCC1
not listed: [17] | [18]
inactive: all other assays above

CCCCCCCCCCCCCCCC(=O)OCC
not listed: [7] | [14] | [15] | [16] | [17] | [18]
inactive: all other assays above

CCN(CC)CC(=O)Nc1c(C)cccc1C(=O)OC
not listed: [14] | [17] | [18]
inactive: all other assays above

CCN(CC)CCOc1ccccc1C(=O)CCc1ccccc1
active: [9] 21.1 µM
not listed: [5] | [7] | [10] | [13] | [17]
inactive: all other assays above

ClC1=C(Cl)C1(Cl)Cl
not listed: [7] | [14] | [17] | [18]
inactive: all other assays above

CC(C)c1ccc(C#N)cc1
not listed: [5] | [17] | [18]
inactive: all other assays above

CC(CN(CCN(CC(C)OCCO)CC(C)OCCO)CC(C)OCCO)OCCO (stereo unspecified)
active: [8] 33.1 µM
inactive: [3] | [5] | [6] | [7] | [13] | [10] | [12] | [14]

CS(=O)(=O)c1ccc([C@@H](C[C@H]2CCC(=O)C2)C(=O)Nc2cnccn2)cc1Cl
not listed: [17] | [18]
inactive: all other assays above

O=C1OC[C@H](Cc2cccc(O)c2)[C@H]1Cc1cccc(O)c1
not listed: [2] | [11] | [15] | [16] | [17] | [18]
inactive: all other assays above

Cc1ccc2c(c1[N+](=O)[O-])C(=O)c1ccccc1C2=O
not listed: [5] | [9] | [11] | [15] | [16] | [17] | [18]
inactive: all other assays above
